HCV inhibitor = blocks hepatitis C virus; Huh7.5.1 HCVcc-Cre infection, luciferase reporter, 44 h; Potency, µM (doses to about 41.8 µM), hits mostly inhibitors; AID 651820; actives 3.4% (n = 340,000)
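Luciferase read-out (15 sec integration) after a 15 min room-temperature substrate step quantifies HCVcc-Cre infection. Cells, 1,000 per well, had compound added 4 h post-plating, then virus at ~0.5 moi, and were cultured 44 h.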
Shiga toxin inh = inhibitors of Shiga toxin in Vero cells | Vero cells, Shiga toxin protein synthesis inhibition reporter | inhibition, % at 38.7 µM | actives 9.2% (n = 290,000) | AID 2315; in the data active = inhibition mostly above about 28%, no sharp cut-off; inactive = mostly below about 43%
Pf growth 96h = inhibits malaria parasite growth, 96 h. Potency, µM (doses to about 28.7 µM), actives largely listed as inhibitors. P. falciparum luciferase reporter growth, 96 h. actives 6.9% (n = 320,000). AID 504834
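Infected RBCs, 2% Hct / 0.05% parasitemia final; luciferase-reporter P. falciparum; cpd 96 h, 37 C, 5% CO2; luciferase detection reagent; luminescence.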
Pf growth 48h = P. falciparum growth inhibition at 48 hours (one generation); actives 5.9% (n = 310,000); P. falciparum luciferase growth in erythrocytes, 48 h; Potency, µM (doses to about 28.7 µM), hits mostly inhibitors
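Parasite viability was followed by luminescence of a genomically integrated firefly luciferase. Cultures held 0.1% parasitemia at 2% hematocrit (final), incubated under 5% CO2 at 37 C.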
Cycloheximide cs = affects cycloheximide protein synthesis inhibition readout, counter-screen; cell reporter, cycloheximide protein synthesis inhibition counterscreen; max response, %; actives 12% (n = 300,000); AID 2314; in the data active = max response mostly above about 13%, no sharp cut-off; inactive = mostly below about 14%; note: read at 38.3 µM for the half of the compounds with a filed dose
AMA1-RON2 inh = inhibitors of Plasmodium falciparum AMA1-RON2 interaction. AID 720542. Potency, µM (top dose mostly 58.2 µM), actives largely listed as inhibitors. actives 0.2% (n = 360,000). AlphaScreen AMA1-biotinylated RON2 peptide binding; note: nearly all actives have a fitted effect of over 45% in size
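AMA1 (3D7) with his tag at 25 nM final met compounds first, then biotinylated RON2 peptide at 25 nM; detection used donor plus acceptor beads, 10 µg/mL apiece, read by AlphaScreen after 30 min at room temperature.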
Each line names hits and unclear results; the compound was inactive in the other large screens. Sampled rows, rich in hits. Any-hit rate of the full collection: about 21%. Unless noted, calls come from the whole dose curve; as a rule, active = well fitted curve in the direction sought with a large enough effect; inconclusive = small, poorly fitted or top-dose-only effect, or another doubt; inactive = no such curve, though single readings can be large; an effect the other way counts as inactive or inconclusive.

O=C(Nc1ccc(Cl)cc1Cl)c1ccc2ncsc2c1	Shiga toxin inh 78, Cycloheximide cs 41
O=C(O)c1cccc(Nc2nc(C(F)(F)F)nc3ccccc23)c1	none
COc1ccccc1NC(=O)N(Cc1ccco1)Cc1cc2cccc(C)c2[nH]c1=O	Pf growth 96h 13µM, Pf growth 48h inconclusive
CC(C)CC(NC(=O)C(NC(=O)OC(C)(C)C)C(C)C)C(N)=O (configuration not stated)	none
Clc1ccc(N2CCN(c3ccnc(Cl)n3)CC2)cc1	HCV inhibitor inconclusive (no result: Shiga toxin inh, Pf growth 96h, Pf growth 48h, Cycloheximide cs)
COC(=O)c1ccc2[nH]c(CO)c(-c3ccccc3)c2c1	HCV inhibitor inconclusive, Pf growth 48h inconclusive
COCCNC(=O)C1CCC(CNS(=O)(=O)c2ccccc2)CC1 (configuration not stated)	none
Cc1cccc2c1N(C(=O)c1ccco1)C(C)(C)c1ssc(=S)c1-2	Pf growth 96h 5.2µM, Pf growth 48h inconclusive
O=C(CSc1ncc(-c2ccc(F)cc2)[nH]1)N1CCCCC1	Shiga toxin inh 44, Cycloheximide cs 26
CNC(=S)N/N=C/c1c(C)nn(-c2ccc(F)cc2)c1Cl	Pf growth 96h inconclusive, Pf growth 48h inconclusive
CCOC(=O)c1c(C)[nH]c(C(=O)OCc2ccc([N+](=O)[O-])cc2)c1C	HCV inhibitor inconclusive
O=C(CCN1C(=O)c2ccccc2C1=O)Nc1nc2ccccc2s1	Cycloheximide cs 19
COc1ccc(NC(=O)C2CCN(S(=O)(=O)c3cn(C)nc3C)CC2)cc1	Pf growth 96h inconclusive
O=C(NC1CC2CCCC(C1)N2C(=O)Nc1ccc(Cl)c(C(F)(F)F)c1)C1CC1 (configuration not stated)	Pf growth 48h inconclusive
COc1ccccc1Nc1nn2c(=O)c3ccc(C(=O)N4CCCC(C)C4)cc3nc2s1 (configuration not stated)	HCV inhibitor inconclusive, Pf growth 48h 8.3µM
ClC(Cl)Cl	none (no result: HCV inhibitor, Shiga toxin inh, Cycloheximide cs, AMA1-RON2 inh)
CC(=O)Nc1cccc(NC(=O)CSc2ncc(-c3ccccc3)[nH]2)c1	none
O=C(NN=C1CCCCCC1)c1ccc(Br)o1	Shiga toxin inh 87, Cycloheximide cs 48
CCCCCCCn1c(=O)c(C(=O)Nc2cnccn2)c(O)c2ccccc21	HCV inhibitor inconclusive, Pf growth 96h inconclusive, Pf growth 48h inconclusive
CC1CC=CC2C1C(=O)N(Cc1ccccc1)C2c1ccc(C(F)(F)F)cc1 (configuration not stated)	none (no result: HCV inhibitor, Pf growth 96h, Pf growth 48h, AMA1-RON2 inh)
Cc1onc(-c2c(Cl)cccc2Cl)c1C(=O)Nc1ccc2c(C(F)(F)F)cc(=O)oc2c1	HCV inhibitor inconclusive, Pf growth 96h 2.3µM, Pf growth 48h inconclusive
c1ccc(Nc2nc(-c3ccccc3)nc3ccccc23)cc1	HCV inhibitor 14.1µM (no result: Shiga toxin inh)
O=C(O)c1ccc(Nc2c3ccccc3nc3ccccc23)cc1	Pf growth 48h 2.08µM
Cc1cc(=O)oc2cc(OCCCC[n+]3ccccc3)ccc12	Pf growth 96h inconclusive, Pf growth 48h 5.2µM
CCCn1c(N)c(C(=O)CSc2nnc(-c3cccs3)n2C2CC2)c(=O)[nH]c1=O	none (no result: Shiga toxin inh, Pf growth 96h, Pf growth 48h, Cycloheximide cs)
Cc1ccc(OCCCCn2ccnc2)c(Cl)c1	HCV inhibitor inconclusive, Shiga toxin inh 40, Pf growth 48h inconclusive, Cycloheximide cs 27
CCOc1ccc(C(=O)c2nc3c(n2O)CCCC3)cc1	Pf growth 96h inconclusive, Cycloheximide cs 23
CC(C)(C)c1ccc(C(=O)N2CCC(C(=O)NC3CCCCCC3)CC2)cc1	none
O=C(NN=C1CCCCCCCCCCC1)c1ccccc1F	Shiga toxin inh 70, Cycloheximide cs 78
O=C(c1ccco1)c1nc2c(n1O)CCCCC2	Pf growth 96h inconclusive (no result: Pf growth 48h)
Cc1ccccc1NC(=S)Nc1ccccn1	Shiga toxin inh 52, Pf growth 96h inconclusive, Pf growth 48h inconclusive, Cycloheximide cs 26
COc1ccc(-c2ccc3c(c2)O/C(=C\c2ccsc2)C3=O)cn1	none (no result: Shiga toxin inh, Pf growth 96h, Pf growth 48h, Cycloheximide cs)
COc1ccc(C)cc1NC(C)C(=O)NC(=O)NC1CCCCC1 (configuration not stated)	Pf growth 96h inconclusive, Pf growth 48h 13.1µM, AMA1-RON2 inh inconclusive (no result: Shiga toxin inh, Cycloheximide cs)

Source: PubChem BioAssay
